Hit rate of the full screen: of about 370,000 compounds, about 2,800 (0.76%) were called active. No stated cut-off is given here; in the data, active means inhibition above about 21%; inactive means the rest. For the sample, actives were picked, then their nearest neighbours and some compounds at random.
What follows are compounds tested against E3 ubiquitin-protein ligase UHRF1 (Homo sapiens) (UniProt Q96T88) (assay: blockers of UHRF1 binding to methyl-oligo – biochemical, TR-FRET, human UHRF1, single concentration, counter-screen for MBD2 inhibitor project, primary screen (AID 687016;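 further: UHRF1 SRA domain binding a hemimethylated CpG hairpin DNA probe; 0% = median of test compound wells and 100% = reference inhibitor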)). Details: UHRF1 binding to methylated oligo, at 4.4 µM, hits give high values.
Sequence of E3 ubiquitin-protein ligase UHRF1 (Homo sapiens) (Q96T88 whole entry, looked up, the tested form may be a part): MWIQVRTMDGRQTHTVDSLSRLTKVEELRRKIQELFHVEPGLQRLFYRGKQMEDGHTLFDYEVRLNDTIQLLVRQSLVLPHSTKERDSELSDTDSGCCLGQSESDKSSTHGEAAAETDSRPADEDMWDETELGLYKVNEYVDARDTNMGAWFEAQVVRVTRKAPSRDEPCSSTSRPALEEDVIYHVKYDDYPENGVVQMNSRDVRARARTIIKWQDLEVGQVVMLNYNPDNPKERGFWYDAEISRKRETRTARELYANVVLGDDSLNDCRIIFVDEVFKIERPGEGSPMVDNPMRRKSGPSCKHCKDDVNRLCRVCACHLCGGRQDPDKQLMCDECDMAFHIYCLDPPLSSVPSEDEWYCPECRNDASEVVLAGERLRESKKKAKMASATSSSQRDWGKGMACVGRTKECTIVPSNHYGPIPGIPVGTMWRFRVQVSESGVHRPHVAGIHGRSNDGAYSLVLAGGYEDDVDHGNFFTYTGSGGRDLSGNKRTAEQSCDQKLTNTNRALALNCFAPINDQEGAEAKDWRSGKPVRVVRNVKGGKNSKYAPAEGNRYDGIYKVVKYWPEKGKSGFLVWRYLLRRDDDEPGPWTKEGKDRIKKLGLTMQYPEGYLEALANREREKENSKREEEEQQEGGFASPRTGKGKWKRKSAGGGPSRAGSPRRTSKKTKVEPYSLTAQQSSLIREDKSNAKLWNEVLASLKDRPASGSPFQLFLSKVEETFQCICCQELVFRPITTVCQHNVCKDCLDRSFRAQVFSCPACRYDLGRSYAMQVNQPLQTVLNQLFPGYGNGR

Structure (SMILES) | inhibition
COc1ccc(CCNc2nc(C)cc(C)n2)cc1OC | -1.42% (inactive)
CCOC(=O)N1CCN(Cc2nc3c(c(=O)n(C)c(=O)n3C)n2Cc2ccccc2)CC1 | 1.75% (inactive)
CC(=O)c1cccc(-c2cnc3c(NC=O)cc(-c4ccc(N(C)C)cc4)cn23)c1 | 31.6% (active)
COC(=O)[C@@]12CCCCC3=C1N(CCC3)C(=O)[C@H]2CC(=O)NCc1cccc2ccccc12 | -1.21% (inactive)
COC[C@@H]1CCCN1c1ccc2c(c1)O[C@H](C)CCN(C1CC1)S2(=O)=O | -3.33% (inactive)
CN(C(=O)COC(=O)c1cc(=O)[nH]c2ccccc12)C1CCCCC1 | -1.98% (inactive)
COc1ccc(C)c(Cn2c(-c3nonc3N)nc3ccccc32)c1 | -5.53% (inactive)
CN1[C@H](Cc2ccccc2)COc2cccc(N3CCSCC3)c2S1(=O)=O | 6.46% (inactive)
CCOC(=O)[C@]12CCCC=C1N(Cc1ccc(OC)cc1)C(=O)[C@@H]2CC(=O)NCc1cccs1 | 0.05% (inactive)
CC1CN(CCCOc2ccccc2-c2ccccc2)CC(C)O1 (stereo not given) | 1.48% (inactive)
COc1ccc(C(C)C)cc1-c1ccc2nncn2c1 | 42.2% (active)
O=C(NCc1ccc(Cl)cc1)C1CCCN(c2nc3ccccc3o2)C1 (stereo not given) | 2.81% (inactive)
COc1ccc(-n2c(C)cc(C(=O)CSc3nnc(-c4cccs4)o3)c2C)cc1 | 23.6% (active)
OC(c1ccccc1)C(CN1CCOCC1)c1ccccc1 (stereo not given) | -2.23% (inactive)
CN(C(=O)COC(=O)c1cc(-c2ccco2)nc2ccccc12)C1CCS(=O)(=O)C1 (stereo not given) | 52.1% (active)
O=C(Nc1ccccc1C(=O)N1CCCCC1)c1ccco1 | 3.17% (inactive)
COc1ccc(CSc2nnc(SCC(=O)Nc3ccccc3C(F)(F)F)s2)cc1 | 2.07% (inactive)
FC(F)(F)c1ccccc1Cc1c(-c2ccccc2)nc2c3ccccc3ccn12 | 14.2% (inactive)
C=CCN1C(=O)[C@@H](CC(=O)NCC2CCCCC2)[C@]2(C(=O)OC)CCCCC=C12 | -2.02% (inactive)
O=S1(=O)c2ccc(Br)cc2OC[C@H](Cc2ccccc2)N1Cc1cn(Cc2ccccc2)nn1 | 1.7% (inactive)
O=C(NC1CCCCN(Cc2ccc(Cl)cc2)C1=O)c1ccc(Br)cc1 (stereo not given) | -3.02% (inactive)
CC(C)(C)NC(=O)NC(=O)CN1CCC(Cc2ccccc2)CC1 | 38.1% (active)
O=C(NCc1cccs1)C1CCN(S(=O)(=O)c2ccccc2[N+](=O)[O-])CC1 | 4.97% (inactive)
O=[N+]([O-])c1ccc(COc2ccccc2CN2CCOCC2)cc1 | -1.96% (inactive)
COc1cccc(N(C)C(=O)[C@@H](C)[C@@H](O)c2ccc3ccccc3c2)c1 | -1.4% (inactive)
Nn1c(SCC(=O)N2c3ccccc3Sc3ccccc32)nnc1-c1n[nH]c2c1CCC2 | 2% (inactive)
CCN(CC)C(=O)CC[C@@H]1CC[C@]2(CCCN(S(=O)(=O)C3CCCCC3)C2)O1 | -0.55% (inactive)
CC(c1c[nH]c2ccccc12)c1c(-c2ccccc2)n(C)c2ccccc12 (stereo not given) | 1.29% (inactive)

Structure (SMILES) | inhibition
CC(=O)c1ccccc1NC(=O)COC(=O)C1COc2ccccc2O1 (stereo not given) | 6.15% (inactive)
CCC(C)[C@@H](C(=O)OC)N(CCc1cn(Cc2ccccc2)nn1)S(=O)(=O)c1ccccc1Br (stereo not given in full) | -0.53% (inactive)
CCCCn1c(N)c(N(CC(C)C)C(=O)c2ccc(Br)o2)c(=O)[nH]c1=O | 0.08% (inactive)
COc1cc2[nH]c(=S)n(Cc3ccc(C)o3)c(=O)c2cc1OC | -2.92% (inactive)
CC(CN1CCCCC1)c1ccccc1 (stereo not given) | -1.54% (inactive)
COc1cc(C(=S)N2CCOCC2)cc(OC)c1OC(=O)c1ccc([N+](=O)[O-])cc1[N+](=O)[O-] | 3.69% (inactive)
O=C(Cn1ncc2c3ccccc3n(Cc3ccccc3)c2c1=O)NCCCN1CCOCC1 | 0.46% (inactive)
Cc1ccc(-c2nc(C3CCCN(S(=O)(=O)c4ccc(Br)s4)C3)no2)cc1 (stereo not given) | 1.59% (inactive)
COC(=O)c1nc(NC(=O)c2ccc(C(C)(C)C)cc2)n[nH]1 | 87.5% (active)
CSc1nccc(NC(=O)c2ccc(C(C)(C)C)cc2)n1 | 5.85% (inactive)
COc1ccc(Cl)cc1NC(=O)CCS(=O)(=O)c1ccc(Br)cc1 | 45.2% (active)
CCOC(=O)c1ccn(-c2nc(-c3ccco3)cc(C(F)(F)F)n2)n1 | 1.45% (inactive)
COc1ccc(-c2[nH][nH]c(=O)c2NC(=O)c2ccc([N+](=O)[O-])cc2)cc1 | -5.21% (inactive)
COC(=O)c1ccc2nc(C3CCCCC3)c(Cc3cccc(F)c3)n2c1 | 27.9% (active)
COCCCNC(=O)C[C@H]1C[C@@]2(C(=O)OC)C(=C[C@H](C(C)(C)C)O[C@@H]2C)N(Cc2ccc(Cl)cc2Cl)C1=O | -1% (inactive)
C[C@@H]1CN([C@@H](C)CO)C(=O)c2cccc(NC(=O)Nc3cccc4ccccc34)c2O[C@H]1CN(C)S(=O)(=O)c1ccccc1F | -3.8% (inactive)
CN(CC#CCC(c1ccccc1)c1ccccc1)C(C)(C)C | -0.47% (inactive)
CC(=O)Nc1nonc1-c1nc2ccccc2n1Cc1ccccn1 | 54.5% (active)
O=S(=O)(c1ccccc1)N1CCC(c2nc3ccccc3o2)CC1 | -2.1% (inactive)
O=C(OC12CCCN(C1)/C(=C/c1cccnc1)C2)C1CCCC1 (stereo not given) | -1.46% (inactive)
N[C@@H](Cc1ccccc1)C(=O)N1CCC[C@@H]1C(=O)N1CCC2CCN(S(=O)(=O)c3ccccc3)CC21 (stereo not given in full) | 1.24% (inactive)
O=C(CN1C(=O)NC2(CCCC2)C1=O)OCCOc1ccc(F)cc1 | 0.11% (inactive)
CC1CCN(C(=O)c2ncn3c2C(=O)N[C@@H](C)C3)CC1 | 22.7% (active)
CCCCNC(=O)C[C@H]1C(=O)N(Cc2ccc(OC)cc2)C2=CCCC[C@@]21C(=O)OCC | 5.53% (inactive)
CC[C@@]1(C(=O)OC)N[C@H](CN(C)C(C)=O)[C@@H]2C(=O)N(C)C(=O)[C@@H]21 | 4.65% (inactive)
Cc1ccc(NC(=O)Nc2cc(C)nn2-c2ccccc2)cc1 | -0.03% (inactive)
Cc1ccc(-n2c(SCC(=O)Nc3ccc(S(=O)(=O)Nc4nccs4)cc3)nnc2-c2ccncc2)cc1 | -0.73% (inactive)
